# Source: PubChem
# These entries were drawn from the full list.
# aSyn 5UTR act: Activators via SNCA 5'UTR binding, MLPCN | actives 7.1% (n = 300,000) | alpha-synuclein 5'UTR reporter, activators screen | AID 1814 | activity score, % (tested at 7.5 µM), hits read low; in the data active = activity score below about -60%
# Numbers without * were called inactive.
SMILES,aSyn 5UTR act
CS(=O)c1ccccc1-c1nc(-c2cccc(Cl)c2)no1 (stereo unspecified),-144*
Cc1cc2nc(-c3ccc(SCc4ccc(C#N)cc4)nc3)[nH]c2cc1C,-105*
CN1CCCC1CCNc1ccc2c(=O)c3ccccc3oc2c1 (stereo unspecified),-130*
CC1(C)CC(=O)c2c(O)cc(OCc3ccc(Br)cc3)cc2O1,-165*
Cc1nc(C)c(-c2csc(NCc3ccco3)n2)s1,-99*
O=C(Nc1ccc(Br)cc1)c1cnc[nH]1,-107*
Cc1ccc(/C=N/Nc2ccc(C(=O)O)cc2)s1,76
O=C(Nc1ccc2c(c1)OCO2)c1ccc(Cl)s1,-194*
C(C#CCCCCCCCCC[n+]1ccccc1)#CCCCCCCCCC[n+]1ccccc1,73
CCOc1ccc(OCc2cccc(C(=O)N/N=C/c3cccnc3)c2)cc1,87
O=C(NNC1=C(C(=O)C(F)(F)F)CCC1)c1cccc(O)c1,-153*
COc1cccc(-c2noc(C3CCCN(C(=O)CC(C)(C)C)C3)n2)c1 (stereo unspecified),-127*
O=C(CSc1ncn[nH]1)Nc1nnc(-c2ccccc2)s1,-74*
O=[N+]([O-])c1ccc2c(c1)nc1n2CCN(c2ccccc2)C1,-125*
O=C(/C=C/c1ccccc1)c1ccccc1,-105*
O=C(Nc1nccs1)c1ccc2c(c1)OCO2,-146*
Cc1ccc(-c2nc3cccnc3s2)cc1NC(=O)c1ccco1,-198*
COc1ccc(NC(=S)NNc2ccc(C(=O)O)cc2)cc1,-107*
O=C(c1cccs1)N1CCn2c1nc1ccccc12,-118*
COc1nc(C)ccc1-c1noc(-c2cccnc2)n1,-106*
CC(=O)Nc1cc(-c2ccc(Cl)cc2)[nH]n1,-141*
Cc1csc(Nc2nc(N)c(C(=O)Nc3ccccc3)o2)n1,-131*
Cn1c(NCc2ccccc2Cl)nc2ccccc21,-164*
COc1ccc(-c2csc(N=C(N)N)n2)cc1,-141*
O=C(/C=C/c1cccc(Cl)c1)c1ccc([N+](=O)[O-])o1,91
SMILES,aSyn 5UTR act
COc1ccc(/C=C2\SC(=O)N(CCNC(=O)Cn3cnnn3)C2=O)cc1,-187*
O=C(NCC(=O)N1CCCCCC1)c1ccc(Cl)cc1,-65*
COc1ccccc1-c1nc(-c2ccc(C)nc2OC)no1,-114*
COc1ccccc1NC(=O)Nc1ccc2c(c1)OCCO2,-131*
Cc1nn(-c2ccccc2)c2sc(C(=O)NC3CC3)cc12,-100*
Fc1ccccc1-c1nc(-c2ccncc2)no1,-116*
O=Cc1ccc(OCc2ccc3ccccc3c2)cc1,-132*
FC(F)Oc1ccccc1/C=N/Nc1nc2ccccc2o1,-165*
Fc1ccc(SCCc2ccccn2)cc1,-97*
Cc1cc2nc(-c3ccc[nH]c3=O)[nH]c2cc1C,77
O=C(COc1ccc2c(c1)OCO2)Nc1ccc(Cl)cn1,-142*
COC(=O)N/N=C\C=C\c1ccc2c(c1)OCO2,-134*
O=C(NC(=O)c1ccccc1O)c1ccc(C(F)(F)F)cc1,-69*
CSCC(=O)Nc1nc(-c2ccc3c(c2)OCCO3)cs1,-117*
COc1ccc(/C=C/c2ccc3cccc(O)c3n2)c(OC)c1OC,-92*
COc1ccc(C(=O)Nc2cnc(NC(=O)c3cccs3)cc2C)cc1,-83*
C/C(=N\Nc1ccc(F)cc1F)c1ccccc1O,-104*
COc1ccc(/C=C/C(=O)O/N=C(\N)c2ccccc2)cc1OC,-138*
COc1ccc(CNC(=O)CSc2nnc(NC(=O)c3ccccc3F)s2)cc1,-69*
O=C1/C(=C/c2cccc3ccccc23)CCCc2ccccc21,-106*
S=C(Nc1ccc2nccnc2c1)N1CCCC1,-87*
Cc1nc(NC(=O)c2ccc3c(c2)OCO3)ccc1Br,-140*
O=C(Nc1nccs1)c1ccc(CSc2ccccc2)o1,-126*
Nc1ccc(Cc2nc3c(ccc4ccccc43)[nH]2)cc1,-171*
O=C(Nc1ccc2nsnc2c1)N1CCCCCC1,-98*
SMILES,aSyn 5UTR act
O=C(NC(=S)NCc1nc2ccccc2[nH]1)c1ccc(F)cc1,-119*
O=C(Nc1ccc(N2CCCCC2)cc1)c1ccc2ccccc2n1,-173*
O=C(Nc1nnc(-c2ccc(F)cc2)s1)c1ccco1,-121*
Brc1ccc(-c2nc(-c3ccncc3)no2)cc1,-184*
COC(=O)Cc1ccc(NC(=O)c2ccc(Br)o2)cc1,-153*
C=CCc1ccc(OCc2ccc(C(=O)OC)o2)c(OC)c1,-121*
COc1ccc(NC(=O)Cc2ccccc2)cc1,-101*
Cc1cccc(Cn2c(O)c(N=NC(=S)Nc3ccccc3F)c3ccccc32)c1,61
FC(F)(F)c1ccc(-c2nnc(-c3cccnc3)o2)cc1,-88*
COc1ccc(N2CCN(Cc3cc(=O)oc4cc(-c5ccccc5)c(O)cc34)CC2)cc1,73
O=C(/C=C\Nc1ccc(Br)cc1)c1cccnc1,-69*
CC1CCCC2(C1)NC(=S)c1c(sc3c1CCCC3)N2 (stereo unspecified),-63*
CC(C)(C)c1csc(NC(=O)c2ccc3nccnc3c2)n1,-178*
CC(C)c1ccc(-c2nnn(CCC#N)n2)cc1,-107*
O=C(Nc1nc(-c2cccs2)cs1)c1ccc(Cl)cc1,-88*
O=C(Nc1ccccc1)C(=O)Nc1ccc2c(c1)N(C(=O)C1CC1)CCC2,-121*
Cc1ccc(N=Nc2c(C)[nH]n(C(N)=S)c2=O)cc1,-116*
c1ccc(CCSc2nccn2-c2ccccc2)cc1,-121*
O=C(Nc1ccc2c(c1)OCCO2)N1CCOCC1,-80*
COc1ccccc1/C=C/C1(C(=O)NC2CCCC2)CC(=O)N1c1ccccc1 (stereo unspecified),-138*
O=C(c1cc(-c2ccccc2O)on1)N1CCCCCC1,-140*
Clc1ccc(-c2cc(CN3CCOCC3)no2)cc1,-148*
CN(C)S(=O)(=O)c1cccc(NC(=O)COC(=O)c2cc3ccccc3oc2=O)c1,-105*
Cc1ccc(C)c(Cn2c(O)c(N=NC(=S)Nc3ccccc3F)c3ccccc32)c1,72
CCCOc1cccc(-c2cc(C(=O)NNC(=S)NCC)c3ccccc3n2)c1,-114*
SMILES,aSyn 5UTR act
Cc1nn(-c2ccc(N3CCCCC3)nn2)c(C)c1CCC(=O)Nc1cc(F)ccc1F,-65*
CSCC(=O)N1CCc2ccc(NC(=O)c3ccccc3Cl)cc2C1,-117*
CC(=NC1CC1)C1=C(O)c2ccccc2C1=O,-177*
Nc1ccc(OC(=O)Nc2ccc(O)cc2)cc1,91
COC(=O)c1ccc(NC(=O)NC2CCCCC2)cc1,-117*
CCOC(=O)c1cccc(NC(=O)c2cccs2)c1,-65*
COCCOC(=O)c1[nH]c2c(c1C)C(=O)CC(c1ccccc1)C2 (stereo unspecified),78
c1ccc(CSCc2cn3ccccc3n2)cc1,-135*
COc1cccc(-c2nc3n(n2)C(c2ccc4c(c2)OCO4)C(C(N)=O)=C(C)N3)c1 (stereo unspecified),-111*
COc1ccc(OCc2cc(C(=O)N3C[C@H]4CC[C@H]3C4)no2)c(Cl)c1,-82*
CC(C)(C)c1cc(NC(=O)c2cccc([N+](=O)[O-])c2)no1,-111*
Cc1cc(=O)oc2cc(NC(=O)CCOc3ccccc3)ccc12,-82*
CCC(=O)Nc1cc(NC(=O)CSc2ncc(-c3ccc(F)cc3)n2Cc2ccco2)ccc1C,-226*
Cc1nc2cc(NCc3ccc(Cl)cc3)ccc2n1C,-67*
COc1ccc(-c2c(C#N)c(N)nc(Sc3ccc(Cl)cc3)c2C#N)cc1,57
CCc1ccc(N2CSC3=C(C#N)C(c4cccs4)CC(=O)N3C2)cc1 (stereo unspecified),-94*
Cc1ccsc1C(=O)NCCc1c[nH]c2ccccc12,-123*
